Test results as given in PubChem BioAssay AID1159580 (chemical genetic matrix, 2015).
“And” between values parts separate entries of the source, which are not always exact repeats. Equal entries are not always repeated. Hit rate of the full screen: of about 5,500 compounds, about 2,000 (36%) were called active. Inconclusive results (about 18%) are left out. Cut-off read from the data, not from the text of the source: active = normalized growth mostly below about 0.91 (no sharp cut-off); inconclusive = no clear call, values can overlap the other calls; inactive = mostly above about 0.92. Some of the results follow.

Assay: chemical genetic growth profiling, strain panel (AID 1159580);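 note: tested at 20 µM; growth read once vehicle control cultures reached saturation at 30 °C; 1 = growth at the plate median or of vehicle wells; lower values mean less growth of the strain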
Details: S. cerevisiae deletion strains, growth OD

Measured: normalized growth

O=C(O)C1=C[C@@H](O)[C@@H](O)[C@H](O)C1
inactive: locus YAL013W, strain DEP1, stronger effect = lower value 1.02 | locus YAL021C, strain ccr4, stronger effect = lower value 1 | locus YAL026C, strain drs2, stronger effect = lower value 0.978 | locus YAL030W, strain snc1, stronger effect = lower value 0.969 | locus YBL061C, strain skt5, stronger effect = lower value 0.974 | locus YBR009C, strain hhf1, stronger effect = lower value 0.988 | locus YBR021W, strain FUR4, stronger effect = lower value 1.02 | locus YBR023C, strain chs3, stronger effect = lower value 0.988 | locus YBR171W, strain sec66, stronger effect = lower value 0.985 | locus YBR229C, strain ROT2, stronger effect = lower value 1.01 | locus YBR231C, strain swc5, stronger effect = lower value 0.98 | locus YBR279W, strain paf1, stronger effect = lower value 0.977 | locus YCL011C, strain gbp2, stronger effect = lower value 0.99 | locus YCL016C, strain dcc1, stronger effect = lower value 0.987 | locus YCL029C, strain bik1, stronger effect = lower value 1.01 | locus YCL061C, strain MRC1, stronger effect = lower value 0.989 | locus YCL069W, strain vba3, stronger effect = lower value 0.977 | locus YCR088W, strain abp1, stronger effect = lower value 0.974 | locus YDL005C, strain med2, stronger effect = lower value 0.976 | locus YDL035C, strain GPR1, stronger effect = lower value 1.04 | locus YDL040C, strain nat1, stronger effect = lower value 0.987 | locus YDL074C, strain BRE1, stronger effect = lower value 1.07 | locus YDL101C, strain DUN1, stronger effect = lower value 1.03 | locus YDL134C, strain PPH21, stronger effect = lower value 0.999 | locus YDL185W, strain tfp1, stronger effect = lower value 1.01 | locus YDL192W, strain arf1, stronger effect = lower value 1.02 | locus YDR001C, strain nth1, stronger effect = lower value 0.975 | locus YDR069C, strain doa4, stronger effect = lower value 0.97 | locus YDR101C, strain arx1, stronger effect = lower value 1.04 | locus YDR137W, strain rgp1, stronger effect = lower value 0.977 | locus YDR150W, strain NUM1, stronger effect = lower value 1.02 | locus YDR159W, strain sac3, stronger effect = lower value 0.979 | locus YDR162C, strain NBP2, stronger effect = lower value 1.01 | locus YDR195W, strain ref2 0.946 | locus YDR297W, strain sur2, stronger effect = lower value 0.963 | locus YDR318W, strain mcm21, stronger effect = lower value 0.999 | locus YDR334W, strain swr1, stronger effect = lower value 0.966 | locus YDR335W, strain msn5, stronger effect = lower value 0.976 | locus YDR388W, stronger effect = lower value 1.01 | locus YDR392W, strain spt3, stronger effect = lower value 1.04 | locus YDR502C, strain sam2, stronger effect = lower value 1.01 | locus YEL003W, strain gim4, stronger effect = lower value 0.979 | locus YEL037C, strain rad23, stronger effect = lower value 0.971 | locus YEL061C, strain CIN8 (second series), stronger effect = lower value 0.973 | locus YEL061C, strain CIN8, stronger effect = lower value 1.01 | locus YER015W, strain faa2, stronger effect = lower value 0.988 | locus YER016W, strain bim1, stronger effect = lower value 0.977 | locus YER110C, stronger effect = lower value 1.01 | locus YER111C, strain swi4, stronger effect = lower value 0.967 | locus YER155C, strain BEM2 (second series), stronger effect = lower value 0.958 | locus YER155C, strain BEM2, stronger effect = lower value 1.01 | locus YER167W, strain BCK2, stronger effect = lower value 1.01 | locus YFR010W, strain ubp6, stronger effect = lower value 0.964 | locus YGL078C, strain dbp3, stronger effect = lower value 1.01 | locus YGL086W, strain mad1, stronger effect = lower value 1.07 | locus YGL167C, strain pmr1, stronger effect = lower value 0.977 | locus YGL173C, strain kem1, stronger effect = lower value 0.974 | locus YGL227W, strain vid30, stronger effect = lower value 0.986 | locus YGL240W, strain doc1, stronger effect = lower value 0.988 | locus YGL248W, strain PDE1, stronger effect = lower value 1.03 | locus YGL253W, strain hxk2, stronger effect = lower value 0.984 | locus YGR135W, strain pre9, stronger effect = lower value 1.02 | locus YGR252W, strain gcn5, stronger effect = lower value 0.931 | locus YHR013C, strain ard1, stronger effect = lower value 0.949 | locus YHR027C, strain rpn1, stronger effect = lower value 0.968 | locus YHR030C, strain SLT2, stronger effect = lower value 1.01 and 0.984 | locus YHR079C, strain IRE1 (second series), stronger effect = lower value 1.01 | locus YHR079C, strain IRE1, stronger effect = lower value 0.972 | locus YHR094C, strain hxt1, stronger effect = lower value 0.993 | locus YHR129C, strain ARP1, stronger effect = lower value 1.02 | locus YHR142W, strain chs7, stronger effect = lower value 0.995 | locus YHR200W, strain rpn10, stronger effect = lower value 0.996 | locus YIL066C, strain RNR3, stronger effect = lower value 1.02 | locus YIL073C, strain SPO22, stronger effect = lower value 1.08 | locus YIL125W, strain kgd1, stronger effect = lower value 1.03 | locus YIR030C, strain dcg1, stronger effect = lower value 0.999 | locus YJL092W, strain hpr5, stronger effect = lower value 0.976 | locus YJL095W, strain BCK1 (second series), stronger effect = lower value 0.978 | locus YJL095W, strain BCK1, stronger effect = lower value 1.04 and 0.998 | locus YJL115W, strain asf1, stronger effect = lower value 0.952 | locus YJL129C, strain trk1, stronger effect = lower value 0.981 | locus YJL134W, strain LCB3, stronger effect = lower value 1.01 | locus YJL154C, strain vps35, stronger effect = lower value 0.983 | locus YJL164C, strain tpk1, stronger effect = lower value 0.981 | locus YJL166W, strain qcr8, stronger effect = lower value 0.974 | locus YJL168C, strain set2, stronger effect = lower value 1.01 | locus YJL187C, strain SWE1 (second series), stronger effect = lower value 1.04 | locus YJL187C, strain SWE1, stronger effect = lower value 0.976
